Pol kappa inh = blocks human DNA polymerase kappa activity. Q9UBT6. purified Pol kappa, fluorescent DNA synthesis assay, 10 min. Potency, µM (doses to about 107 µM), inactives show at the highest dose activity, negative = inhibition, most hits filed as inhibitors. 0.53% of 400,000 active. AID 588579; note: potency is the fitted concentration of half-maximal effect; % is set by controls: 0 for no effect and ±100 for the full control effect
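Kinetic fluorescence readout at 0 and 10 min followed reaction start with substrate at 50 nM final. Beforehand, enzyme (10 nM Pol kappa) stood 15 min with compound at room temperature; buffer-only wells were negative controls.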
POLB inh = blocks human DNA polymerase beta activity; P06746; Pol beta primer extension/strand displacement, fluorescence kinetic; Potency, µM (titrated, usually from 114 µM), for the others: at the highest dose activity change, negative = inhibition, hits mostly inhibitors; 1.3% of 340,000 active; AID 485314; note: potency is the fitted concentration of half-maximal effect; % is set by controls: 0 for no effect and ±100 for the full control effect
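10 nM enzyme + cpd, 15 min RT; start with substrate 50 nM final; read 0 min and after 10 min RT. Corrected, normalized data; 4-parameter Hill curve fit.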
WRN helicase inh = inhibitors of human WRN helicase | WRN helicase unwinding, fluorescent forked duplex, kinetic | Potency, µM (top dose mostly 114 µM), without a hit: top-dose activity change, negative = inhibition, hits mostly inhibitors | 0.46% of 360,000 active | AID 651768; note: potency is the fitted concentration of half-maximal effect; % is set by controls: 0 for no effect and ±100 for the full control effect; nearly all actives have a fitted effect of over 55% in size
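Kinetic red-fluorescence monitoring (525/598 nm) tracks WRN helicase activity after 100 nM fluorophore-quencher forked duplex and 2 mM ATP are added to 20 nM enzyme pretreated 15 min at room temperature with compound.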
PI5P4Ka inh = blocks human PI5P4K alpha kinase activity; P48426; PI5P4Kalpha enzyme, ADP-Glo luminescence, 60 min; active compounds read low; max response, %; 1.2% of 330,000 active; active = max response of -50% or lower; inconclusive = between -30% and -50%; inactive = -30% or higher; note: value at the top dose of about 77 µM; % is set by controls: 0 for no effect and ±100 for the full control effect
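Controls without substrate or without enzyme flank wells where PI5P4Kalpha converts substrate using 5 microM ATP (final). Incubation lasts 60 minutes at room temperature; ADP formed is read by ADP-Glo luminescence.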
Pol eta inh = inhibitors of human DNA polymerase eta; recombinant Pol eta, fluorescent DNA replication assay; 1.2% of 390,000 active; Potency, µM (doses to about 114 µM), without a hit: top-dose activity change, negative = inhibition, actives largely listed as inhibitors; note: potency is the fitted concentration of half-maximal effect; % is set by controls: 0 for no effect and ±100 for the full control effect
Target sequence (Q9Y253 whole entry, looked up): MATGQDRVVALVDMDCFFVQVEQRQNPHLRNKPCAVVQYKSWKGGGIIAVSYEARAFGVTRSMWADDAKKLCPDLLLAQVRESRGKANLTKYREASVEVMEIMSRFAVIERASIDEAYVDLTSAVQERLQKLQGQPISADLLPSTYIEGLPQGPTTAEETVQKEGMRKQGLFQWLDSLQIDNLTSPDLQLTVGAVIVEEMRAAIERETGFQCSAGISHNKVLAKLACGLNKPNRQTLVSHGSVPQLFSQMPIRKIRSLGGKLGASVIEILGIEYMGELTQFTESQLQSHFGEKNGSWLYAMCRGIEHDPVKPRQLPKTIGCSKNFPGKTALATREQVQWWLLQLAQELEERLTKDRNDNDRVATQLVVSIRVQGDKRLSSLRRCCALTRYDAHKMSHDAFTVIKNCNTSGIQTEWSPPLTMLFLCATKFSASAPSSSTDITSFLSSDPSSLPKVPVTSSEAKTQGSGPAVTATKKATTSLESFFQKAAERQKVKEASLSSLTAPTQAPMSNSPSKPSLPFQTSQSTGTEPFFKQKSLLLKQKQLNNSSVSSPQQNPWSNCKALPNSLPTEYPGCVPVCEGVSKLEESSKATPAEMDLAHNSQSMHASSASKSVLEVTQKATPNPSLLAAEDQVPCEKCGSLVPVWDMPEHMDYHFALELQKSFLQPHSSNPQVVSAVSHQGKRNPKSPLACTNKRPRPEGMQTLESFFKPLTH
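Pol eta (10 nM) was preincubated with compounds for 15 min at room temperature, after which fluorescent replication substrate (50 nM final) was added to start the reaction. Fluorescence was read kinetically at 0 and 10 min.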
Pol iota inh = inhibitors of human DNA polymerase iota | Q9UNA4 | Pol iota fluorescent replication assay, 10 min | Potency, µM (top dose mostly 115 µM), for the others: at the highest dose activity, negative = inhibition, actives largely listed as inhibitors | 1% of 390,000 active | AID 588590; note: potency is the fitted concentration of half-maximal effect
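Pol iota at 10 nM preincubated 15 min with compounds at room temperature; reaction started with fluorescent substrate, 50 nM final. Fluorescence read kinetically at 0 and 10 min; buffer-only wells as negative control.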
The depositor's hits bear a star; ! = not active in a repeat; [ ] = another dose, or the depositor's remark. Hits are enriched below; roughly 2.8% of the tested compounds scored in any of these assays. Unless noted, calls come from the whole dose curve; as a rule, active = well fitted curve in the direction sought with a large enough effect; inconclusive = small, poorly fitted or top-dose-only effect, or another doubt; inactive = no such curve, though single readings can be large; an effect the other way counts as inactive or inconclusive.

How did COc1ccccc1NC(=O)Cn1nnc(-c2ccccc2NS(=O)(=O)c2ccccc2)n1 do in these assays?
Pol kappa inh: -36.1%; POLB inh: 11.4%; WRN helicase inh: -12.6%; PI5P4Ka inh: 3.0; Pol eta inh: -3.4%; Pol iota inh: 89.1µM*

Results for C=CCn1c(SCC)nc2ccccc2c1=O ?
Pol kappa inh: -15.8%; Pol iota inh: 11.0%

What do the screens show for `CC1=NN2C(=N)/C(=C\c3ccc(SCc4ccccc4)o3)C(=O)N=C2S1`?
Pol kappa inh: -14.4%; POLB inh: inconclusive; WRN helicase inh: inconclusive; PI5P4Ka inh: inconclusive; Pol eta inh: inconclusive; Pol iota inh: inconclusive

What do the screens show for `CCOC(=O)C1=C(C)N(CCCC(=O)O)C(=O)NC1c1ccccc1OS(=O)(=O)c1ccccc1[N+](=O)[O-]` (stereo unspecified)?
Pol kappa inh: 2.1%; WRN helicase inh: 1.3%; PI5P4Ka inh: -75.8*; Pol eta inh: -7.8%; Pol iota inh: -24.5%

What do the screens show for `O=C(/C=C/c1ccco1)NC(=S)Nc1cc(-c2nc3ccccc3s2)ccc1Cl`?
Pol kappa inh: -22.7%; POLB inh: -2.7%; WRN helicase inh: inconclusive; PI5P4Ka inh: -56.3*; Pol eta inh: 22.4µM*; Pol iota inh: inconclusive

Results for O=C(CSc1ccc(-c2ccco2)nn1)c1ccccc1 ?
Pol kappa inh: inconclusive; POLB inh: 11.2µM*; WRN helicase inh: inconclusive; PI5P4Ka inh: inconclusive; Pol eta inh: -8.9%; Pol iota inh: 50.1µM*

Results for NC(CC(=O)Nc1ccc(Oc2cc(F)c(F)cc2Br)cc1)C(=O)O (stereo unspecified) ?
Pol kappa inh: -4.2%[60.1 µM]

What do the screens show for `COC(=O)c1ccc2c(c1)NC(=O)C1CCCN21` (stereo unspecified)?
Pol kappa inh: -3.1%; WRN helicase inh: inconclusive; PI5P4Ka inh: -22.6; Pol eta inh: -3.8%; Pol iota inh: 4.8%

What do the screens show for `C=CCn1c(SCC(=O)NNC(=O)Nc2ccc(C)cc2)nnc1-c1ccccc1`?
Pol kappa inh: 8.2%; POLB inh: -7.8%; WRN helicase inh: 2.9%; PI5P4Ka inh: 2.9; Pol eta inh: -5.9%; Pol iota inh: 9.9%

Results for CC(Sc1ccsc1[N+](=O)[O-])C(=O)NCc1ccco1 (stereo unspecified) ?
Pol kappa inh: inconclusive; POLB inh: 22.4µM*; WRN helicase inh: -15.4%; PI5P4Ka inh: inconclusive; Pol eta inh: 39.8µM*; Pol iota inh: inconclusive

How did Cc1ccc(C)c(NC(=O)CSc2ncnc3nc[nH]c23)c1 do in these assays?
Pol kappa inh: 4.6%; POLB inh: 7.8%; WRN helicase inh: -0.4%; Pol eta inh: -1.3%; Pol iota inh: inconclusive

What do the screens show for `CC1CCCCc2nc3c(c(=O)n21)CCCC3` (stereo unspecified)?
WRN helicase inh: 1.7%[57.1 µM]; PI5P4Ka inh: 4.1

How did COc1cc(N)ccc1Nc1c2ccccc2nc2ccccc12 do in these assays?
WRN helicase inh: inconclusive; PI5P4Ka inh: -54.9*

Results for O=C(COC(=O)CNC(=O)C1CCCCC1)NCc1ccc(Cl)cc1 ?
Pol kappa inh: -6.4%; WRN helicase inh: -0.7%; PI5P4Ka inh: 0.6; Pol eta inh: -4.5%; Pol iota inh: 10.9%

Results for COCCOC(=O)c1c(C)oc2ccc(NS(=O)(=O)c3ccc(C(=O)O)cc3)cc12 ?
Pol kappa inh: -21.7%; POLB inh: 35.5µM*; WRN helicase inh: -28.2%[57.1 µM]; PI5P4Ka inh: -2.0; Pol eta inh: 11.2µM*; Pol iota inh: -16.7%

Results for COc1ccc(-c2cccc(NC(=O)c3ccc4c(c3)OCO4)c2)nn1 ?
Pol kappa inh: -6.3%; WRN helicase inh: -10.9%; PI5P4Ka inh: 7.9; Pol eta inh: 1.7%; Pol iota inh: 59.8%

Results for Cc1ccc(NC(=O)Cn2cncc2-c2ccc([N+](=O)[O-])cc2)cc1C ?
Pol kappa inh: -9.1%; POLB inh: 35.5µM*; WRN helicase inh: -20.3%; PI5P4Ka inh: 2.2; Pol eta inh: inconclusive; Pol iota inh: inconclusive

How did CC(=O)c1cccc(NC(=O)CSc2ccc(-c3sc(C)nc3C)nn2)c1 do in these assays?
Pol kappa inh: -10.3%; POLB inh: 79.4µM*; WRN helicase inh: -9.4%; PI5P4Ka inh: -9.4; Pol eta inh: -4.3%; Pol iota inh: -21.4%

Results for COc1cccc2cc(C(=O)C3=C(O)C(=O)N(Cc4ccco4)C3c3cccnc3)oc12 (stereo unspecified) ?
Pol kappa inh: -12.1%; POLB inh: -1.4%; WRN helicase inh: -9.7%[57.1 µM]; PI5P4Ka inh: 0.3; Pol eta inh: 3.55µM*; Pol iota inh: 4.0%

What do the screens show for `CCCCN1CC[C@H]2C=CC[C@@H](C(=O)NCc3cccnc3)[C@H]2C1=O`?
Pol kappa inh: -8.6%; Pol iota inh: 18.4%

What do the screens show for `O=C1C=C(O)c2cccc3cccc1c23`?
Pol kappa inh: -6.1%; POLB inh: -7.8%; WRN helicase inh: -9.2%[57.1 µM]; PI5P4Ka inh: 2.3; Pol eta inh: -0.5%; Pol iota inh: 12.7%

What do the screens show for `Cc1cnc(C=NNC(N)=S)c2cccc(N)c12`?
Pol kappa inh: inconclusive; WRN helicase inh: inconclusive; PI5P4Ka inh: -53.2*; Pol eta inh: 5.01µM*; Pol iota inh: 2.24µM*

What do the screens show for `Cc1nn(-c2ccc3ccccc3c2)c(=O)c2ccccc12`?
Pol kappa inh: -9.7%; POLB inh: -0.5%; WRN helicase inh: -10.1%; PI5P4Ka inh: 3.0; Pol eta inh: -5.7%; Pol iota inh: -3.3%

Results for Cc1[nH]n(C(N)=S)c(=O)c1N=Nc1cccc([N+](=O)[O-])c1C ?
Pol kappa inh: -4.1%; POLB inh: -9.5%; WRN helicase inh: -3.8%; PI5P4Ka inh: -5.1; Pol eta inh: -10.4%; Pol iota inh: -4.9%

How did Cc1cc(O)c2c(c1O)C(=O)[C@]13C(=C2O)C(=O)[C@@H]2[C@@H](O)[C@H]1[C@@H]1[C@H](O)[C@H]3C(=O)C3=C(O)c4c(O)cc(C)c(O)c4C(=O)[C@]312 do in these assays?
Pol kappa inh: 3.55µM*; WRN helicase inh: 56.2µM*; PI5P4Ka inh: -90.5*; Pol eta inh: 5.62µM*; Pol iota inh: 3.16µM*

Results for Cc1c(Br)ccc(NC(=O)Cn2nc(-c3cccs3)ccc2=O)c1C ?
Pol kappa inh: -8.5%; POLB inh: 17.8µM*; WRN helicase inh: 0.4%[11.6 µM]; PI5P4Ka inh: 7.6; Pol eta inh: -25.3%; Pol iota inh: 50.1µM*

How did O=C(Nc1ccc(-n2nncc2-c2ccco2)cc1)c1cc2ccccc2oc1=O do in these assays?
Pol kappa inh: 5.62µM*; POLB inh: 28.2µM*; WRN helicase inh: 50.1µM*; Pol eta inh: 89.1µM*; Pol iota inh: 11.2µM*
